Screening data: PubChem, National Center for Advancing Translational Sciences (NCATS)
This is one part of a sample in which hits are shown more often than they occur.
ERK EGF block: EGF-driven ERK pathway inhibition. HEK293-V1b, EGF-stimulated phospho-ERK AlphaScreen. Potency, µM (series often up to 11.5 µM), inactives show at the top dose activity change, negative = inhibition, usual class: inhibitors. 130,000 compounds, 0.41% hits. AID 1454;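 also: potency is read from the fitted curve at half-maximal effect; plate controls were stimulated vehicle wells for no effect and unstimulated vehicle basal for full effect; nearly all actives have a fitted effect of over 55% in size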
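Concentration-response of compounds against EGF-driven ERK phosphorylation in V1b-expressing HEK293 cells; 30 min preincubation, 5 min EGF, AlphaScreen detection; Normalized to DMSO basal and 25 nM EGF.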
pERK EGF inh: confirmation of ERK pathway inhibitors under EGF stimulation; Potency, µM (top dose mostly 57.5 µM), for the others: at the highest dose activity change, negative = inhibition, actives largely listed as inhibitors; 60 compounds, 60% hits; shares compounds with ERK EGF block; HEK293 EGF-stimulated ERK phosphorylation, AlphaScreen
c-Raf inh: c-Raf inhibition, ERK pathway follow-up; shares compounds with ERK EGF block; c-Raf kinase inhibition, homogeneous biochemical assay; activity change, negative = inhibition, % at 76.9 µM; 70 tested, under 10 active; AID 1728
MEK1 kinase inh: MEK1 (human) kinase inhibition. shares compounds with ERK EGF block. homogeneous MEK kinase activity assay, ERK pathway. Potency, µM (titrated, usually from 76.9 µM), for inactives: top-dose activity change, negative = inhibition, hits mostly inhibitors. 70 tested, under 10 active. AID 1732
The depositor's hits bear a star; ? = inconclusive; · = no result shown; [ ] = dose if it differs, or a comment. Calls follow the shape of the dose curve; as a rule, active = well fitted curve in the direction sought with a large enough effect; inconclusive = small, poorly fitted or top-dose-only effect, or another doubt; inactive = no such curve, though single readings can be large; an effect the other way counts as inactive or inconclusive.

SMILES	ERK EGF block	others
C[C@@H]1Oc2ccccc2C=C1/C=C/C(=O)O	1%
Cc1sc2ncnc(Sc3nnnn3-c3ccc(Cl)cc3)c2c1C	·	pERK EGF inh=-3%;c-Raf inh=-12;MEK1 kinase inh=3%
CN1/C(=C\C=N\O)C(C)(C)c2ccccc21	6%
CN1/C(=C\C=Nc2cc(S(=O)(=O)N3CCOCC3)ccc2N2CCOCC2)C(C)(C)c2ccccc21	-5%
COc1ccc(N=C2C(=Nc3ccc(OC)cc3)N(c3ccc(OC)cc3)C(=S)N2c2ccccc2)cc1	·	pERK EGF inh=8.9µM*;c-Raf inh=-6;MEK1 kinase inh=-10%
CCCCCC(=O)/C=C/C=C\C/C=C\C/C=C\CCCC(=O)O	5%
CC1=NN(c2ccc(C(=O)OC(C)C)cc2)C(=O)/C1=C\C=C\c1ccco1	16%
Nc1ccccc1SSc1ccccc1N	27%[57.5 µM]
O=c1cc(-c2ccccc2Cl)oc2cccc(O)c12	-3%
O=C1CCCC1C(O)c1ccc2ccccc2c1 (stereo unspecified)	12%
COC(=O)N1CCC[C@@]2(CCN(C(=O)Nc3ccc(OC)cc3)C2)C1	-5%
O=[N+]([O-])c1ccccc1N/N=C/c1ccc2c(c1)OCO2	?	pERK EGF inh=?;c-Raf inh=-10;MEK1 kinase inh=-1%
O=C1C=CC2=C3c4cc(O)c(O)cc4C[C@@]3(O)COC2=C1	1%
Cc1cc(N)c2ccccc2n1	2%
CNc1cccc2c1C(=O)c1ccccc1C2=O	10µM*	pERK EGF inh=14µM*;c-Raf inh=-9;MEK1 kinase inh=-19%
O=C(COc1ccccc1Cl)NC(=S)Nc1ccc(CN2CCOCC2)cc1	-12%
CC[n+]1ccccc1/C=C/c1ccc(N(C)C)cc1	-3%
CC(=O)Oc1ccc(/C=C/C(=O)CC2OC(Oc3cc(OC(C)=O)c4c(c3)O[C@@H](c3ccc(OC(C)=O)cc3)CC4=O)C(OC(C)=O)C(OC(C)=O)C2OC(C)=O)cc1 (stereo partly specified)	-11%
Nc1c(S(=O)(=O)O)cc(Nc2ccc(Nc3nc(Cl)nc(Nc4ccc(S(=O)(=O)O)cc4)n3)c(S(=O)(=O)O)c2)c2c1C(=O)c1ccccc1C2=O	25µM*
O=C(O)c1ccc(COc2ccccc2/C=C2\NC(=O)N(Cc3ccccc3)C2=O)cc1	-4%
CCOC(=O)N/N=C/C=C/c1ccccc1[N+](=O)[O-]	9%
NNc1nc(-c2ccccc2)c2ccccc2n1	-10%
COCC(=O)N1CCC[C@@]2(CCN(Cc3nccs3)C2)C1	1%
CN(C)c1ccc(/C=C2\CCC/C(=C\c3ccccc3)C2=O)cc1	-4%
Cc1cc(C(=O)Nc2ccc(C)c(S(=O)(=O)N3CCOCC3)c2)c(C)o1	-7%
SMILES	ERK EGF block	others
O=C(N/N=C/c1cn(-c2ccccc2)nc1-c1cccnc1)c1cccnc1	-2%
CC(C)CN1CC[C@@]2(CCCN(C(=O)c3ccco3)C2)C1	-3%
COc1cccc([C@@H]2Oc3ccc(Br)cc3C[C@H]2OC(=O)NCCc2ccc(OC)c(OC)c2)c1	9%
CN(CCC#N)C(=O)CC(Cc1ccccc1)C1CCOC(C)(C)C1 (stereo unspecified)	2%[57.5 µM]
Cn1c(=O)c(-c2cccc(Cl)c2)nc2cncnc21	-6%
COc1ccc2c(c1)C(=O)[C@H](OC(=O)NS(=O)(=O)c1ccc(C)cc1)[C@@H](c1ccc(OC)c(Br)c1)O2	1%
COc1cccc(-c2coc3ccc(Br)cc3c2=O)c1	-2%
Cc1ccc(S(=O)(=O)N2C(=O)/C(=C3\SC(=S)NC3=O)c3ccccc32)cc1	1%[57.5 µM]
COc1ccc(CNc2nc(-c3ccccc3CN(C)C)nc3ccccc23)c(OC)c1	19%
CCCCC/C=C\C/C=C\C/C=C\CCCCCCC(=O)NCC(=O)O	-6%
Cc1ccc(Nc2ncnc3sc(C)c(C)c23)cc1	8.9µM*	pERK EGF inh=11µM*;c-Raf inh=?;MEK1 kinase inh=-18%
O=C1C(Nc2ccccc2)=C(NS(=O)(=O)c2ccccc2)C(=O)c2ccccc21	3%
CC(=O)N1CCC2(CCCN(C(=O)Nc3cccc(C#N)c3)C2)CC1	3%
COC(=O)[C@@H](NC(=O)O[C@@H]1C(=O)c2ccc(OC)cc2O[C@H]1c1ccc2c(c1)OCO2)C(C)C	13%
Fc1cccc(Nc2ncnc3sc4c(c23)CCC4)c1	3.2µM*	pERK EGF inh=10µM*;c-Raf inh=?;MEK1 kinase inh=8%
CC[C@@](N)(C(=O)O)c1ccc(C(=O)O)cc1	-8%
CCN(CC)c1ccc(/C=N/N2CCN(Cc3ccccc3)CC2)cc1	28µM*
COc1cccc2c1C(=O)c1c(O)c3c(c(O)c1C2=O)C[C@](O)(C(C)=O)C[C@H]3O[C@@H]1C[C@H](N)[C@H](O)[C@H](C)O1	-1%[25.7 µM]
COc1cc2ncnc(Nc3cccc(Cl)c3)c2cc1OC	0.25µM*	pERK EGF inh=0.2µM*;c-Raf inh=?;MEK1 kinase inh=-15%
O=C(N/N=C/c1cn(-c2ccccc2)nc1-c1cc2ccccc2o1)c1ccncc1	1%
O=C(/C=C/c1cccnc1)c1cc(F)ccc1O	4%[57.5 µM]
CC(=O)Nc1ccc(S(=O)(=O)N2c3ccccc3C(C)=CC2(C)C)cc1	2%
N#CCCn1cnc2c1NC=NC2Cl (stereo unspecified)	-3%
Cc1cn2c(=O)c3ccccc3nc2n2c(=O)c3ccccc3nc12	-5%
COCCn1c(=O)cnc2cnc(N3CCNCC3)nc21	9%
